The campaign covered roughly 190,000 compounds. About 570 (0.3%) were called active.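 The calls were made as follows: active = z-score above 3 at 5 µM with at least 500 cells counted in the well; inconclusive = wells under 500 cells, flagged as cytotoxic or low count; inactive = the rest.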 Shown is part of a subset that was picked to be rich in actives.

A short description of this test: insulin promoter activators in MIN6 cells, imaging, high-content screening, mouse beta cells (AID 1625).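 As to cell count: total cells summed across four imaged fields per well.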 Conditions: MIN6 insulin promoter-GFP reporter, at 5 µM; cell count: measured here: cytotoxicity, nuclei count; z-score: stronger effect = higher value.
On to `CC(C)OP(=O)(OC(C)C)C(Nc1ccccc1)c1cccc([N+](=O)[O-])c1` (stereo not drawn), for which the cell count amounted to 992 cells and the z-score is -0.35 (inactive).
On to `Cc1ccc(CNC(=O)C2CC(=O)N(C3CCCCCCC3)C2)cc1` (stereo not drawn), for which the cell count turned out to be 1550 cells and the z-score is -0.31 (inactive).
As to `O=c1c2cc(-c3ccccc3)sc2nc2n1N=C(c1cccs1)CS2`, the cell count was 940 cells and the z-score was 0.28 (inactive).
On to `COc1ccc(N2C(=O)C(Cc3ccccc3)NC2=S)cc1` (stereo not drawn), for which the cell count came to 1180 cells and the z-score was 0.5 (inactive).
Take `CCCCOc1ccc(CON(C(C)=O)C(C)=O)cc1Cl`: the cell count amounted to 1140 cells and the z-score is -0.26 (inactive).
For `Cc1ccc(Oc2nc(-c3ccccn3)nc3ccccc23)cc1`, the cell count is 1010 cells and the z-score is -0.89 (inactive).
For `O=C(CSc1ccc(-c2ccccc2)nn1)NCC1CCCO1` (stereo not drawn), the cell count was found to be 1230 cells and the z-score is 3.02 (active).
For the molecule `CN(C)/C=C1/Nc2ccccc2C1=O`, the cell count came out at 636 cells and the z-score was 4.71 (active).
Consider `C=CCC(Nc1ccccc1)c1cccc(OC)c1OC` (stereo not drawn), for which the cell count turned out to be 1080 cells and the z-score is -0.62 (inactive).
Regarding `CN(CCCNC(=O)CN1C(=O)CC(C)(C)S(=O)(=O)c2ccccc21)C1CCCCC1`, the cell count is 1010 cells and the z-score is 3.03 (active).
Consider `Oc1ccc(/C=N/Nc2nc(-c3ccccc3F)nc3ccccc23)c(O)c1`, for which the cell count is 1070 cells and the z-score was 3.69 (active).
Take `CCCCNC(=O)c1onc(CSc2cccc(OC)c2)c1C(=O)O`: the cell count stood at 1420 cells and the z-score is -0.14 (inactive).
As for `NNC(=O)c1oc2nc(-c3ccccc3)cc(-c3ccco3)c2c1N`, the cell count was 1010 cells and the z-score was 1.58 (inactive).
As to `Cc1occc1C(=O)N1CCCc2ccccc21`, the cell count was 1220 cells and the z-score was 0.1 (inactive).
For `COc1ccc(-n2c(SCC(=O)OC(C)C)nnc2-c2ccccn2)cc1` the same measures were 1260 cells and 0.29 (inactive).
Turning to `CCCCCOC(=O)C1=C(C)Nc2nnnn2C1c1ccc(OC)c(OC)c1OC` (stereo not drawn), the cell count came out at 1410 cells and the z-score is 3.26 (active).
In the case of `Cc1nn(-c2ccccc2)c(C)c1NC(=O)COc1ccc(Cl)cc1Cl`, the cell count worked out at 1470 cells and the z-score was 1.23 (inactive).
For `CCc1cccc(CC)c1NC(=S)Nc1ccc2cn[nH]c2c1`, the cell count was determined as 1180 cells and the z-score was -0.06 (inactive).
Take `Clc1ccc2nc(-c3ccccc3)nc(C(Cl)Cl)c2c1`: the cell count was found to be 892 cells and the z-score is -0.12 (inactive).
`COCCNC(=O)c1onc(CSc2cccc(C)c2)c1C(=O)O`: the cell count amounted to 1620 cells and the z-score is 3.82 (active).
For `CCCS(=O)(=O)C(=C1Nc2ccccc2N1)S(=O)(=O)CCC`, in that order: 1240 cells and 0.09 (inactive).
For `O=C(CCCN1C(=O)/C(=C/c2ccccc2)SC1=S)Nc1ccc(O)cc1`, the cell count stood at 1550 cells and the z-score was -0.31 (inactive).
With `O=C(Nc1nnc(SCc2c(Cl)cccc2Cl)s1)c1cccc([N+](=O)[O-])c1`, the cell count amounted to 1070 cells and the z-score is 0.41 (inactive).
For the molecule `CSc1ccc(CN2C(=O)NC3(CCCCCC3)C2=O)cc1`, the cell count worked out at 1210 cells and the z-score is -0.36 (inactive).
With `O=S(=O)(c1ccc(Cl)cc1)N1CCCN(c2ccc(C(F)(F)F)cn2)CC1`, the cell count came to 1100 cells and the z-score was -0.98 (inactive).
Consider `NS(=O)(=O)c1cccc(NC(=O)CSc2nc3ccccc3n2-c2ccccc2)c1`, for which the cell count amounted to 1570 cells and the z-score is -0.28 (inactive).
Regarding `CCOC(=O)C1=C(CN2CCCCCC2)NC(=O)NC1c1cccc([N+](=O)[O-])c1` (stereo not drawn), the cell count is 1200 cells and the z-score was 0.23 (inactive).
`Cc1cc2nc(C(F)(F)F)cc(-c3cccs3)n2n1`: the cell count worked out at 1200 cells and the z-score was -0.13 (inactive).
For the molecule `CCn1c(Cc2cccs2)nnc1SCC(=O)c1ccc(C)cc1`, the cell count came out at 827 cells and the z-score is -1.87 (inactive).
For the molecule `Cn1ccc(NC(=O)Nc2ccc(Cl)cc2)n1`, the cell count came to 1320 cells and the z-score was 0.16 (inactive).
In the case of `Cc1cc(C(=O)N/N=C/c2ccc(N3CCOCC3)cc2)c(C)o1`, the cell count is 987 cells and the z-score is 0.32 (inactive).
`Cc1ccc(NNC(=O)C2CCC2)cc1C`: the cell count came to 1450 cells and the z-score is -0.26 (inactive).
For `CCc1ccc(S(=O)(=O)Nc2ccc(C)c(NS(C)(=O)=O)c2)cc1`, the cell count came out at 1030 cells and the z-score is 0.6 (inactive).
On to `COCc1cc(=O)[nH]c(SC)n1`, for which the cell count is 1140 cells and the z-score was -0.01 (inactive).
For `CCCN(CCC)CC(O)COc1ccccc1C(=O)Nc1ccccc1` (stereo not drawn) the same measures were 1020 cells and -0.54 (inactive).
Regarding `Cc1ccc(CNC(=O)CC2Sc3ccccc3NC2=O)cc1` (stereo not drawn), the cell count was found to be 1420 cells and the z-score is -0.57 (inactive).
In the case of `COc1ccc(C(=O)C2CCCN(C(=O)c3cc4nc(C)cc(C)n4n3)C2)cc1F` (stereo not drawn), the cell count is 1470 cells and the z-score was -0.02 (inactive).
Turning to `CCOc1ccc(NC(=S)N2CCCCCC2)cc1`, the cell count was determined as 1240 cells and the z-score was -0.11 (inactive).
As to `Cc1cc(C)c2[nH]c(=O)c(CN(Cc3ccccc3)C(=S)NCCCN(C)C)cc2c1`, the cell count was determined as 1260 cells and the z-score was -0.25 (inactive).

Values taken from PubChem BioAssay AID1625 (Sanford-Burnham Center for Chemical Genomics, 2009).
